Test results reported in PubChem BioAssay (Tox21).
The source made the active and inactive calls. The call rests on the fitted dose curve.

Assay: qHTS assay to identify small molecule agonists of the sonic hedgehog signaling (Shh) pathway (AID 1259368);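 further: NIH/3T3-derived 3T3Gli1-Luc cells carrying a stable Gli1-driven firefly luciferase reporter; nearly all actives have a fitted effect of over 15% in size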
Conditions: NIH/3T3 Gli1-Luc reporter, luciferase, 24 h; series mostly up to 92.4 µM
Description: National Center for Advancing Translational Sciences [NCATS]
NIH Chemical Genomics Center [NCGC]
U.S. Environmental Protection Agency [EPA]
National Institutes of Environmental Health Sciences [NIEHS]
National Toxicology Program [NTP]
The sonic hedgehog (Shh) pathway is essential for normal embryonic development. Dysregulation of the Shh pathway can cause severe developmental defects in organs. Therefore chemicals that interfere with the pathway are potential developmental toxicants. A cell line designated 3T3Gli1-Luc (DMB/OARSA/CFSAN/FDA, Laurel, MD), a NIH/3T3 derived clone containing stably integrated Gli1-Luc reporter is used to detect chemical interference of the Shh pathway, by changes in the expression of the firefly Luc gene under the control of the Gli1 transcriptional response element. This cell line was used to screen Tox21 libraries for identifying and prioritizing the potential developmental toxicants that interfere Shh pathway.
3T3 Gli1-Luc cells were dispensed at 2,000 per well in 5uL of culture medium into white solid bottom 1536-well plates (Greiner Bio-One, Monroe, NC) using a Multidrop Combi (Thermo Scientific, Waltham, MA) dispenser. The assay plates were incubated at 37 C and 5% CO2 for 4hr, and then 23nL of compounds dissolved in DMSO and positive control were transferred using a Pintool station (Wako, San Diego, CA). The assay plates were incubated at 37C and 5% CO2 for 24hr. For luciferase read, 4uL of Amplite Luciferase reporter gene assay reagent (AAT Bioquest, Inc. Sunnyvale, CA) was added to each well of the assay plates using Flying Reagent Dispenser (FRD, Aurora Discovery, San Diego, CA) and incubated at room temperature for 30min. The luminescence signal was measured using a ViewLux plate reader (Perkin Elmer, Shelton, CT).
In the case of O=C(Cl)c1c(Cl)cccc1Cl, the outcome is reported as “inactive”.
For CC(C)c1ccc2c(C(C)C)cc(C(C)C)c(S(=O)(=O)O)c2c1, the outcome was “inactive”.
In the case of N[C@H]1C(O)O[C@H](CO)[C@H](O)[C@@H]1O (stereo not given in full), the outcome is reported as “inactive”.
With O=C(c1ccc(O)cc1)c1ccc(O)cc1 the outcome was “inactive”.
In the case of CC(=O)NCCCS(=O)(=O)O, the outcome is reported as “inactive”.
With ClC(Cl)(Cl)c1ccc(C(Cl)(Cl)Cl)cc1 the outcome was “inactive”.
With Cn1sccc1=O the outcome was “inactive”.
For Cn1c(NCCN(CCO)CCCc2ccc([N+](=O)[O-])cc2)cc(=O)n(C)c1=O, the outcome was “inactive”.
In the case of C=CC[N+]1([C@H]2C[C@H]3[C@@H]4CC[C@H]5C[C@H](OC(C)=O)[C@@H](N6CCCCC6)C[C@]5(C)[C@H]4CC[C@]3(C)[C@H]2OC(=O)CC)CCCCC1, the outcome is reported as “inactive”.
In the case of Nc1nc(CC(=O)O)cs1, the outcome is reported as “inactive”.
In the case of CC(C)(C)c1ccc(S)cc1, the outcome is reported as “inactive”.
In the case of CCCCCCOC(=O)CCC, the outcome is reported as “inactive”.
With CCCOc1ccc2nc(NC(=O)OC)[nH]c2c1 the outcome was “inactive”.
In the case of Nc1nc(N)c(-c2ccccc2)s1, the outcome is reported as “inactive”.
With CN(c1nccc(=O)[nH]1)C1CCN(c2nc3ccccc3n2Cc2ccc(F)cc2)CC1 the outcome was “inactive”.
In the case of CCCCCCCCCO, the outcome is reported as “inactive”.
In the case of Cc1cccc(Oc2ccccc2)c1, the outcome is reported as “inactive”.
In the case of O=C(NS(=O)(=O)/C=C/c1cccs1)c1ccc(F)cc1Br, the outcome is reported as “inactive”.
With CN1CCN(C2=Nc3ccccc3Sc3ccc(Cl)cc32)CC1 the outcome was “inactive”.
In the case of Oc1ccc(Cc2ccccc2)cc1, the outcome is reported as “inactive”.
In the case of CC1CCc2cc(F)cc3c(=O)c(C(=O)O)cn1c23 (stereo not given), the outcome is reported as “inactive”.
For CCN(CC)C(C)CN1c2ccccc2Sc2ccccc21 (stereo not given), the outcome was “inactive”.
In the case of CNS(=O)(=O)Cc1ccc2[nH]cc(CCN(C)C)c2c1, the outcome is reported as “inactive”.
With CCCCOC(=O)c1ccccc1C(=O)OCC(CC)CCCC (stereo not given) the outcome was “inactive”.
For Cc1occc1S, the outcome was “inactive”.
In the case of CCCCC(CC)(CO)CO, the outcome is reported as “inactive”.
With CC1=CC(=O)/C(=C(/C)O)C(=O)O1 the outcome was “inactive”.
For O=C(O)Cn1c(C(=O)Nc2nc(-c3ccccc3Cl)cs2)cc2ccccc21, the outcome was “inactive”.
In the case of N#Cc1c(F)cccc1F, the outcome is reported as “inactive”.
In the case of NC(=S)N/N=C/c1cccnc1, the outcome is reported as “inactive”.
With COc1cc(C(C)(C)C)c(O)c(C(C)(C)C)c1 the outcome was “inactive”.
In the case of CCCCCCCCC(CO)CCCCCC (stereo not given), the outcome is reported as “inactive”.
With CN(C(=O)CCCOc1ccc2[nH]c(=O)ccc2c1)C1CCCCC1 the outcome was “inactive”.
In the case of CC(C(=O)O)c1ccc(-c2ccccc2)c(F)c1 (stereo not given), the outcome is reported as “inactive”.
With COc1ccc([C@@H]2Sc3ccccc3N(CCN(C)C)C(=O)[C@@H]2OC(C)=O)cc1 the outcome was “inactive”.
With O=C(O)COC(=O)Cc1ccccc1Nc1c(Cl)cccc1Cl the outcome was “inactive”.
For O=C(NN1CCCC1)NS(=O)(=O)c1ccc(Cl)cc1, the outcome was “inactive”.
With O=C(O)c1cn(C2CC2)c2cc(Cl)c(F)cc2c1=O the outcome was “inactive”.
For CN1CCC(=C2c3ccccc3CCc3sccc32)CC1, the outcome was “inactive”.
In the case of Nc1nc(N)c2nc(CNc3ccc(C(=O)N[C@@H](CCC(=O)O)C(=O)O)cc3)cnc2n1, the outcome is reported as “inactive”.
